Assay outcomes deposited in PubChem by several laboratories.
ATG4B inh = blocks human ATG4B protease cleavage of LC3 substrate. 0.51% of 340,000 active. inhibition, % at 8.33 µM. Q9Y4P1. AID 504462. ATG4B cleavage of LC3-PLA2, NBD-HPC fluorescence, 1 h; in the data active = inhibition above about 40%
GRK2 aptamer HTS = inhibitors of human GRK2 displacing RNA aptamer; P25098; bead flow cytometry, FAM-aptamer displacement from GRK2; inhibition of aptamer binding, % at 10 µM; 0.59% of 330,000 active;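 active = inhibition of aptamer binding above 40%, roughly 3 SD of noise, on plates passing a quality check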;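 note: median bead fluorescence of bound FAM aptamer so fluorescent compounds give negative values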
Target sequence (P25098 whole entry, looked up): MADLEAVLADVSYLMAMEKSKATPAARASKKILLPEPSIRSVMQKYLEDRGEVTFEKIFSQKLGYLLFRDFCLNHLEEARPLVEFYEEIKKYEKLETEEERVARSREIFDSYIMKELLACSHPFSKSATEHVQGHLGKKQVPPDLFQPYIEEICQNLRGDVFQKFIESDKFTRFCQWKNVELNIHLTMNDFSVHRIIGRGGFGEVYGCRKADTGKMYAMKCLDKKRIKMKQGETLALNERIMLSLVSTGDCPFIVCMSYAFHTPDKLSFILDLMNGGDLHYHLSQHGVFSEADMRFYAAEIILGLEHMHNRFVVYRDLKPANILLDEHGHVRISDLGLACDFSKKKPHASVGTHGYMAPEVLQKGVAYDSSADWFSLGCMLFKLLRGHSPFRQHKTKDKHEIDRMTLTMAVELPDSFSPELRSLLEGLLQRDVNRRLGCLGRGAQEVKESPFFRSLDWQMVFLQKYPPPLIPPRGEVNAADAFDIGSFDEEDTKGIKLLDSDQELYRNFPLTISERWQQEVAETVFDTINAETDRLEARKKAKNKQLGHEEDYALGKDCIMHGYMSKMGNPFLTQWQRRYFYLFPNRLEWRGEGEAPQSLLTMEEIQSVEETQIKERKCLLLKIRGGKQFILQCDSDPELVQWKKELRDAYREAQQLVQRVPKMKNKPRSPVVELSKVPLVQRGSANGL
Yeast superoxide = yeast age-related superoxide inhibition as caloric restriction mimetic; S. cerevisiae aged cells, superoxide DHE fluorescence; active compounds read low; superoxide response (% of plate mean), % at 10 µM; 0.18% of 330,000 active;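 active = superoxide response under a set limit, about three screen SD below normal, cut at about 65% in these data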;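 note: yeast aged for seven days with compound at 30 °C before DHE staining; 100% = average MFI of all compound-treated wells on the plate with controls excluded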
Efflux pump mplx = inhibitors of Candida antifungal efflux pumps expressed in yeast; AID 485275; S. cerevisiae Candida pump triplex, Nile Red efflux; inhibition, % at 10 µM; 0.44% of 330,000 active;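 active = plate passing quality check with inhibition over a set limit, or well fluorescence over plate mean plus 4 SD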;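 note: Nile Red retained in pooled yeast measured as flow cytometry median fluorescence; 0% = buffer negative control and 100% = Enniatin B positive control; higher means more Nile Red kept so more efflux inhibition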
Superoxide pick = confirmation of caloric restriction mimetics inhibiting yeast age-related superoxide | AID 434994 | S. cerevisiae aging, superoxide DHE fluorescence; active compounds read low | shares compounds with Yeast superoxide | 1% of 850 active | superoxide response (% of plate), % at 10 µM;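 active = superoxide signal below 65% of the plate average of sample wells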;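 note: cells aged with compound for 7 days at 30 degrees C before staining; 100% equals mean DHE fluorescence of all compound wells on the plate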
DHE counter = compound alters DHE oxidation or fluorescence in yeast | shares compounds with Yeast superoxide | S. cerevisiae BY4741, flow cytometry; active compounds read low | fluorescence response, % at 10 µM | 850 tested, under 10 active | AID 435000;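 active = fluorescence response below 15%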;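 note: percent of the mean fluorescence averaged over all compound wells on the plate; lower means stronger quenching of DHE signal or ROS scavenging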
The depositor's hits bear a star; · = not tested or not shown; ! = not active in a repeat. An excerpt weighted towards active compounds, which were near 1.6% of everything screened.

SMILES	ATG4B inh	GRK2 aptamer HTS	Yeast superoxide	Efflux pump mplx	Superoxide pick	DHE counter
O=C(c1ccc(Br)cc1)c1sc(N2CCOCC2)nc1-c1ccccc1	-7	4	103	0	·	·
NNC(=O)Cn1c(-c2ccccc2)cc2ccccc21	-3	0	104	1	·	·
Cc1ccc(-n2cc(-c3ccccc3)c3c(NN4CCOCC4)ncnc32)cc1	9	3	62*	0	88	101
O=C(C[C@@H]1C/C=C\C[C@H](Cc2ccc(F)cc2)C(=O)OC[C@@H](c2ccccc2)NC1=O)NCCO	1	0	111	0	·	·
OCCCNc1ncnc2c1cnn2-c1ccc(Cl)cc1	-2	2	92	0	92	90
O=C1OCC(c2ccccc2)=C1c1ccccc1	-1	0	97	0	·	·
NC1=C(c2ccccc2)C(=O)NC1=O	0	1	37*	0	99	106
Cc1[nH]c(C)c(S(=O)(=O)N2CCN(c3ccc(Cl)cc3)CC2)c1C(=O)N1CCCC1	-12	1	113	0	·	·
Cc1ccc(-c2nc(N)c3c(-c4ccc(C)cc4)nn(C(C)(C)C)c3n2)cc1	-2	1	110	0	·	·
CCOc1cc(C)c(S(=O)(=O)N2CCCC2)cc1C	-7	4	65*	0	89	106
CN(CC1CCCO1)S(=O)(=O)c1ccc(C(=O)Nc2nnc(-c3ccccc3)o2)cc1 (configuration not stated)	-1	0	93	0	105	123
Cc1cc(NC(=O)CN2CCN(c3ccccn3)CC2)ccc1Br	-3	0	106	0	106	103
CCc1ccc(NC(=O)CSc2ccc(-c3ccccn3)nn2)cc1	3	0	59*	0	126	113
COc1ccccc1-c1nnc(NC(=O)c2ccc(S(=O)(=O)N(C)CC3CCCO3)cc2)o1 (configuration not stated)	-10	0	94	0	94	96
Cc1ccc(N2CCN(C(=O)c3ccccc3Br)CC2)c(C)c1	10	0	98	0	102	96
O=C(CC1CCCCC1)NCCS(=O)(=O)N1CCN(c2ccccc2)CC1	1	0	64*	0	96	107
CCC(CC)NCc1ccc2c(c1)c1ccccc1n2CC	-3	0	101	0	107	93
CC(C)OC(=O)CSc1nnc(-c2ccc(Cl)cc2Cl)o1	-5	0	107	0	93	92
CCN(CC)CCN(C(=O)c1ccc(CN2CCCCC2)o1)C(C(=O)NC1CCCCC1)c1ccc(F)cc1 (configuration not stated)	0	0	106	1	·	·
CCCCn1nc(NC(=O)c2cccs2)c2cc3ccccc3nc21	19	14	65*	0	99	92
Cn1cc(CCC(=O)N2CCCC(CCC(=O)NCc3ccccc3F)C2)cn1 (configuration not stated)	-2	0	94	0	·	·
Cc1ccccc1OCC(=O)OCn1nnc2ccccc2c1=O	-4	1	65*	0	109	102
COc1cc(C)c(/C=C(\C#N)C(=O)Nc2cccc(C)c2)cc1C(C)C	2	0	50*	1	102	95
CC1(C)CSC(=S)N1S(=O)(=O)c1ccccc1	5	1	58*	0	102	93
COc1ccc(Nc2nnc(Cc3ccncc3)c3ccccc23)c(OC)c1	-5	2	84	0	·	·
SMILES	ATG4B inh	GRK2 aptamer HTS	Yeast superoxide	Efflux pump mplx	Superoxide pick	DHE counter
NNC(=O)Cn1c2ccccc2c2ccccc21	3	5	105	0	105	90
CCC1CCCCN1CCCNC(=O)CS(=O)(=O)Cc1nc(-c2cccc(OC)c2)oc1C (configuration not stated)	-2	0	81	0	·	·
Nc1ccc(S(=O)(=O)Nc2ccc(S(N)(=O)=O)cc2)cc1	-3	0	97	0	118	105
COc1ccc(C)cc1S(=O)(=O)Nc1cc(Cl)ccc1Cl	-2	3	91	0	92	97
CS(=O)(=O)Oc1ccc2c(c1)O/C(=C\c1cccc([N+](=O)[O-])c1)C2=O	-5	1	98	0	·	·
CSc1ncc(Cl)c(C(=O)Nc2ccccc2Cl)n1	-3	2	98	0	101	89
CCc1nnc(NC(=O)CSc2nnc(Cc3cc(=O)[nH]c(=O)[nH]3)n2-c2cccc(OC)c2)s1	4	0	77	0	·	·
O=C(c1cccnc1)N1CCN(c2ccccc2Cl)CC1	·	3	97	0	117	91
O=C(O)Cn1c2ccccc2c2ccccc21	-8	0	122	0	107	111
COc1ccc(/C=C2/SC(c3ccc(C)cc3)=NC2=O)cc1OC	-7	1	98	0	·	·
COc1cccc(CCC(=O)N2CCC(n3nccc3NC(=O)CC(C)C)CC2)c1	1	3	105	0	·	·
NC(=O)CC1C(=O)N(c2ccc(Cl)cc2)C(=S)N1NC(=O)c1cccc(F)c1 (configuration not stated)	-2	0	21*	1	99	107
CC1(C)C(=O)CC[C@@]2(C)[C@H]1CC[C@@]1(C)CC3=C(CC[C@@H]12)[C@@]1(C)CCC(=O)C(C)(C)[C@@H]1CC3	·	0	64*	1	95	100
COc1cccc(NS(=O)(=O)c2c(C)cc(C)cc2C)c1	-2	2	98	0	95	92
COc1ccc2c(c1)c1nnc(SC)nc1n2C	-7	0	44*	0	67	87
CCC(=O)N1CC2(CC(c3cccc(NC(=O)CC(c4ccccc4)c4ccccc4)c3)=NO2)C[C@H]1C(N)=O (some centres not stated)	-20	0	95	0	·	·
CC1(C)Cc2c(sc3nc(=S)[nH]c(N)c23)CO1	·	2	104	0	·	·
Cc1c(NS(=O)(=O)c2ccccc2)cc(Cl)c(O)c1C	3	1	142	0	89	100
CCc1ccc(NC(=O)CSc2nnc(-c3ccccn3)n2C)cc1	-3	0	65*	0	89	91
O=C(COC(=O)c1cccc(S(=O)(=O)N2CCOCC2)c1)Nc1ccc2c(c1)OCO2	-11	6	93	0	·	·
COC(=O)C(Cc1ccccc1)NC(=O)CCCC(=O)NCc1cccc(OC)c1 (configuration not stated)	5	0	98	0	·	·
COc1cc(SC)ccc1C(=O)N1CCN(c2ccc(O)cc2)CC1	-7	0	86	0	100	94
COc1cccc(NC(=O)CCS(=O)(=O)c2ccc(Br)cc2)c1	-7	5	50*	0	102	106
CCCCN(C)S(=O)(=O)c1ccc(C(=O)Nc2nnc(C3=COCCO3)o2)cc1	3	2	118	0	99	110
COc1cc(C(=O)OC(C)C(=O)NC2CCCCC2C)c([N+](=O)[O-])cc1OC (configuration not stated)	-2	0	107	0	·	·
COc1ccccc1NC(=O)CSc1ccc(-c2ccco2)nn1	1	4	97	0	·	·
O=C(Nc1ccc(F)cc1)C(=O)c1c(O)[nH]c2ccc([N+](=O)[O-])cc12	16	4	64*	0	87	101
COc1cc(S(=O)(=O)Nc2ccccc2C)ccc1Cl	10	1	98	0	100	100
